DRD3 antagonist = qHTS of D3 Dopamine Receptor Antagonist: qHTS | max response, negative = inhibition, % | 360,000 tested, 2.5% active | AID 652054, 2013 | D3R cells, DiscoveRx beta-arrestin luminescence, antagonist mode; stronger effect = lower value; in the data active = max response below about -50%; inconclusive = no clear call, values can overlap the other calls; also: % is scaled to controls: 0 for no effect and ±100 for the full control effect
Target sequence (P35462 whole entry, looked up): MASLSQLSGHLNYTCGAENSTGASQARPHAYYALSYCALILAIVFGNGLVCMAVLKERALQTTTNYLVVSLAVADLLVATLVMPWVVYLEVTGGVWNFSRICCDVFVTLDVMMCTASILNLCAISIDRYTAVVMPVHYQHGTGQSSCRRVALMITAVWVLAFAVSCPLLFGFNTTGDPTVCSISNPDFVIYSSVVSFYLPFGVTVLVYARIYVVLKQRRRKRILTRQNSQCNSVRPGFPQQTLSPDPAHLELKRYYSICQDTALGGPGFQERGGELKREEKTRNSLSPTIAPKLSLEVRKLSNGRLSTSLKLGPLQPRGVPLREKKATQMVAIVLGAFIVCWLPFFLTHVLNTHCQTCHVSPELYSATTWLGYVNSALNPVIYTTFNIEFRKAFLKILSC
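Cells plated overnight at 1500 cells/well, then exposed to library compounds with dopamine controls for 90 minutes at 37 degrees C. DiscoveRx reagent added for 30–60 minutes at room temperature; luminescence read, quantitative HTS format.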
D3 ag = qHTS of D3 Dopamine Receptor Agonist: qHTS; 410,000 tested, 0.58% active; D3R DiscoveRx beta-arrestin cells, luminescence, 90 min; max activation, %; D(3) dopamine receptor (Homo sapiens), P35462; AID 652048, 2013; in the data active = max activation above about 30%; also: 0% is about no effect
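Cells at 1500/well, incubated overnight, then treated with pinned compounds (dopamine as control) for 90 min at 37 degrees C. DiscoveRx reagent added for 30 - 60 minutes at room temperature; luminescence read.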
HepG2 tox-1 = qHTS for Inhibitors of TGF-b: Cytotox Counterscreen. HepG2 CAGA-GFP viability, ATP luminescence, 18 h. 410,000 tested, 0.76% active. Potency, µM (titrated, usually from 46.1 µM), for the others: at the highest dose activity change, negative = cytotoxicity, most hits filed as cytotoxic; also: potency is read from the fitted curve at half-maximal effect
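CellTiter-Glo luminescence gave cytotoxicity after 18 hours at 37 degrees C. The cells were HepG2 CAGA-GFP in 1% FBS DMEM, stimulated with 500 pg/mL TGF-beta after compound addition. %Activity was normalised to no-cell wells (complete cell-killing) and DMSO (no toxicity), and curves were fitted and classified.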
ATXN2 expr inh = Primary qHTS for Inhibitors of ATXN expression. HEK-293 ATXN2-luciferase reporter, luminescence, 24 h. Potency, µM (top dose mostly 57 µM), for the others: top-dose activity change, negative = inhibition, usual class: inhibitors. 360,000 tested, 0.72% active. AID 1745845, 2022; also: potency is read from the fitted curve at half-maximal effect; % is scaled to controls: 0 for no effect and ±100 for the full control effect; nearly all actives have a fitted effect of over 55% in size
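ATXN2-luciferase reporter cells (luciferase flanked by upstream and downstream ATXN2 gene portions) were treated 24 h at 37 °C with compounds at up to 57 uM. SteadyGlo luminescence gave expression; GF-AFC fluorescence gave viability.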
S2 tox = Viability Counterscreen for Primary qHTS for Inhibitors of ATXN expression; S2 cells (HEK-293 line with an ATXN2-luciferase reporter) viability, CellTiter-Fluor protease fluorescence, 24 h; Potency, µM (top dose mostly 56.7 µM), hits mostly cytotoxic; 400,000 tested, 0.49% active; also: potency is read from the fitted curve at half-maximal effect; nearly all actives have a fitted effect of over 40% in size
TGFb SMAD3 inh = qHTS for Inhibitors of TGF-b. HepG2 CAGA-GFP TGF-b/SMAD3 reporter, GFP fluorescence, 18 h; TGF-beta stimulated, 500 pg/mL final. Potency, µM (top dose mostly 46.1 µM), for inactives: at the highest dose activity, negative = inhibition, actives largely listed as inhibitors. 410,000 tested, 1.2% active; also: potency is read from the fitted curve at half-maximal effect; % is scaled to controls: 0 for no effect and ±100 for the full control effect; nearly all actives have a fitted effect of over 65% in size
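Read-out: total well GFP (ex488/em500-530) summed from mean per-cell fluorescence. Cells: HEPG2 CAGA-GFP, 1% FBS DMEM, 18 h at 37 degrees C with 500 pg/mL final TGF-beta. Unstimulated wells served as the full-inhibition control; stimulated DMSO wells = 0%.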
TGFb CAGA inh = qHTS for Inhibitors of TGF-b: Confirmation of Cherry Picks | Potency, µM (titrated, usually from 46.1 µM), for the others: at the highest dose activity, negative = inhibition, actives largely listed as inhibitors | HepG2 CAGA-GFP TGF-b reporter, GFP fluorescence, 18 h; cells stimulated with TGF-beta, 500 pg/mL | 1,600 tested, 63% active | AID 720534, 2013 | shares compounds with TGFb SMAD3 inh; also: potency is read from the fitted curve at half-maximal effect; % is scaled to controls: 0 for no effect and ±100 for the full control effect; nearly all actives have a fitted effect of over 65% in size
HepG2 tox-2 = qHTS for Inhibitors of TGF-b: Cytotox Counterscreen for Cherry Picks; AID 720535, 2013; shares compounds with TGFb SMAD3 inh; 1,600 tested, 27% active; Potency, µM (doses to about 46.1 µM), for inactives: at the highest dose activity, negative = cytotoxicity, usual class: inhibitors; HepG2 CAGA-GFP viability, ATP luminescence, 18 h; cells stimulated with TGF-beta, 500 pg/mL; also: potency is read from the fitted curve at half-maximal effect; % is scaled to controls: 0 for no effect and ±100 for the full control effect; nearly all actives have a fitted effect of over 70% in size
CCL64 TGFb inh = qHTS for Inhibitors of TGF-b: CCL64 Cells Orthogonal Assay for Cherry Picks. CCL64 CAGA-GFP reporter, TGF-b stimulated, GFP fluorescence, 18 h. shares compounds with TGFb SMAD3 inh. AID 720536, 2013. Potency, µM (titrated, usually from 46.1 µM), for the others: at the top dose activity, negative = inhibition, most hits filed as inhibitors. 1,600 tested, 41% active; also: potency is read from the fitted curve at half-maximal effect; nearly all actives have a fitted effect of over 65% in size
COP TGFb inh = qHTS for Inhibitors of TGF-b: Hit Validation in HepG2 Cells using COP promoter | AID 720537, 2013 | shares compounds with TGFb SMAD3 inh | Potency, µM (titrated, usually from 46.1 µM), for inactives: at the highest dose activity, negative = inhibition, hits mostly inhibitors | 1,600 tested, 3% active | HepG2 COP-GFP TGF-b reporter, GFP fluorescence, 18 h; cells stimulated by added recombinant TGF-beta; also: potency is read from the fitted curve at half-maximal effect; nearly all actives have a fitted effect of over 70% in size
An asterisk follows results filed as active. Shown are actives, neighbours in structure and some others; about 4.8% of the full set was active somewhere. Unless noted, calls follow the shape of the dose curve; as a rule, active = well fitted curve in the direction sought with a large enough effect; inconclusive = small, poorly fitted or top-dose-only effect, or another doubt; inactive = no such curve, though single readings can be large; an effect the other way counts as inactive or inconclusive.

What do the screens show for `CSc1ccccc1NC(=O)C(C)N(C)CC(=O)N1CCN(Cc2ccccc2)CC1` (configuration not stated)?
DRD3 antagonist: -8; D3 ag: 0; HepG2 tox-1: 1%; ATXN2 expr inh: -18%; S2 tox: inactive; TGFb SMAD3 inh: inconclusive; TGFb CAGA inh: inconclusive; HepG2 tox-2: 0%; CCL64 TGFb inh: 5%; COP TGFb inh: 4%

How did O=C(NCC1Cc2cccc(-c3cncnc3)c2O1)C1CC1 (configuration not stated) do in these assays?
S2 tox: inactive

How did O=C(/C(=C/c1ccc(Cl)cc1)c1nc2ccccc2[nH]1)c1cccs1 do in these assays?
DRD3 antagonist: -65*; D3 ag: -14; HepG2 tox-1: -106%; ATXN2 expr inh: inconclusive; S2 tox: 3.5µM*; TGFb SMAD3 inh: 5µM*; TGFb CAGA inh: 3.3µM*; HepG2 tox-2: 2.6µM*; CCL64 TGFb inh: 4.1µM*; COP TGFb inh: -20%

What do the screens show for `CC(=O)Nc1ccc(NC(=O)CCc2c(C)nc3c(c(C)nn3-c3ccccc3)c2C)cc1`?
D3 ag: -8; HepG2 tox-1: 6%; ATXN2 expr inh: -12%; S2 tox: inactive; TGFb SMAD3 inh: 30%

Results for CC(=O)Nc1ccc(NC(=O)CCc2nc3cccnc3n2Cc2cccs2)cc1 ?
D3 ag: -2; HepG2 tox-1: -14%; TGFb SMAD3 inh: 16%

What do the screens show for `O=C(NNC(=O)c1ccc([N+](=O)[O-])o1)c1ccccc1`?
DRD3 antagonist: -10; D3 ag: -26; HepG2 tox-1: -26%; ATXN2 expr inh: -24%; S2 tox: inconclusive; TGFb SMAD3 inh: 7.9µM*; TGFb CAGA inh: 16µM*; HepG2 tox-2: 18µM*; CCL64 TGFb inh: 3%; COP TGFb inh: 52%

What do the screens show for `CC(C)C#Cc1ccc2c(c1)O[C@@H](CN(C)C(=O)c1cnccn1)[C@@H](C)CN([C@@H](C)CO)S2(=O)=O`?
DRD3 antagonist: -16; D3 ag: 1; HepG2 tox-1: -6%; ATXN2 expr inh: 0%; S2 tox: inactive; TGFb SMAD3 inh: 5%

How did COc1cc(C2c3cc4c(cc3OC(NCc3ccccc3)C2C)OCO4)cc(OC)c1OC (configuration not stated) do in these assays?
DRD3 antagonist: 5; D3 ag: -5; HepG2 tox-1: -105%; ATXN2 expr inh: -19%; S2 tox: inconclusive; TGFb SMAD3 inh: 2.8µM*; TGFb CAGA inh: 7.3µM*; HepG2 tox-2: 0%; CCL64 TGFb inh: inconclusive; COP TGFb inh: -16%

How did c1ccc2c(c1)CC(N1CCCCC1)c1ccccc1S2 (configuration not stated) do in these assays?
DRD3 antagonist: -1; D3 ag: -3; HepG2 tox-1: -49%; ATXN2 expr inh: -31%; S2 tox: inactive; TGFb SMAD3 inh: 0%

How did O=C(CN1C2CCCC1CC(NC(=O)C1CCCCC1)C2)Nc1ccccc1C(F)(F)F (configuration not stated) do in these assays?
DRD3 antagonist: -2; D3 ag: 6; HepG2 tox-1: -13%; ATXN2 expr inh: inconclusive; S2 tox: inconclusive; TGFb SMAD3 inh: inconclusive; TGFb CAGA inh: 18µM*; HepG2 tox-2: inconclusive; CCL64 TGFb inh: inconclusive; COP TGFb inh: -3%

Results for CC(C)C[C@@H](CN1CCCC1CN1C(=S)NC[C@@H]1Cc1ccc(O)cc1)N1C[C@H](Cc2ccccc2)N(CC2CCCCCC2)C1=S (some centres not stated) ?
DRD3 antagonist: 1; D3 ag: 22; HepG2 tox-1: -7%; ATXN2 expr inh: -28%; S2 tox: inconclusive; TGFb SMAD3 inh: 16µM*; TGFb CAGA inh: 10µM*; HepG2 tox-2: inconclusive; CCL64 TGFb inh: 2.1µM*; COP TGFb inh: 31%

How did CC(=O)c1ccc(N2CCN(C(=O)CCCn3c(=O)[nH]c4ccc(Br)cc4c3=O)CC2)cc1 do in these assays?
DRD3 antagonist: 60; D3 ag: 1; HepG2 tox-1: -59%; S2 tox: inconclusive; TGFb SMAD3 inh: inconclusive

How did O=[N+]([O-])c1ccc(NS(=O)(=O)c2ccc(Cl)c(Cl)c2)cc1 do in these assays?
DRD3 antagonist: 35; D3 ag: 1; HepG2 tox-1: -9%; ATXN2 expr inh: inconclusive; S2 tox: inconclusive; TGFb SMAD3 inh: 10µM*; TGFb CAGA inh: 10µM*; HepG2 tox-2: 7.3µM*; CCL64 TGFb inh: inconclusive; COP TGFb inh: 82%

How did COc1cccc(C2c3cc4c(cc3OC(NNC(N)=O)C2C)OCO4)c1O (configuration not stated) do in these assays?
DRD3 antagonist: -5; D3 ag: -9; HepG2 tox-1: 3%; ATXN2 expr inh: 10%; S2 tox: inconclusive; TGFb SMAD3 inh: 10µM*; TGFb CAGA inh: 8.2µM*; HepG2 tox-2: -19%; CCL64 TGFb inh: inconclusive; COP TGFb inh: -15%

Results for COc1ccc(S(=O)(=O)Nc2ccccc2C(=O)Nc2nc(-c3ccc(F)cc3)cs2)cc1OC ?
DRD3 antagonist: 21; D3 ag: 8; HepG2 tox-1: -38%; ATXN2 expr inh: inconclusive; S2 tox: inactive; TGFb SMAD3 inh: 7.1µM*; TGFb CAGA inh: 10µM*; HepG2 tox-2: inconclusive; CCL64 TGFb inh: 8.2µM*; COP TGFb inh: 48%

How did CCOc1ccc(CCN2C(=S)N([C@@H](CC(C)C)CN3CCC[C@@H]3CN3C(=S)NC[C@@H]3CC(C)C)C[C@@H]2Cc2ccc(O)cc2)cc1 do in these assays?
DRD3 antagonist: -28; D3 ag: -10; HepG2 tox-1: -44%; ATXN2 expr inh: inconclusive; S2 tox: 13µM*; TGFb SMAD3 inh: 6.3µM*; TGFb CAGA inh: inconclusive; HepG2 tox-2: inconclusive; CCL64 TGFb inh: 18µM*; COP TGFb inh: 68%
